# Data taken from PubChem BioAssay (EPA / NIEHS).
# Active and inactive are the calls of the source. How the source made its calls: active means hit-call score of the fitted dose curve at least 0.9, where 1 is the maximum; inactive means score below 0.9.
# Columns and labels:
# [1] = APR_HepG2_CellCycleArrest_24hr: Apredica 24-hour HepG2 Assay for Cell Cycle Arrest (AID 2282905); details: imaging, actives raise or lower the signal;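 further: cell cycle arrest scored as ratio of 2N to 4N nuclear DNA content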
# Outline: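 Cell cycle arrest is scored from nuclear DNA content measured by high-content imaging of Hoechst 33342-stained HepG2 cells following 24-hour treatment at ten concentrations up to 200 uM, with DMSO as baseline.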
# [2] = APR_HepG2_NuclearSize_24hr: Apredica 24-hour HepG2 Assay for Nuclear Size (AID 2282907); details: high-content imaging, actives raise or lower the signal
# Outline: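 Compounds in DMSO (final 0.5%) were added to human HepG2 hepatoma cells at ten concentrations up to 200 uM for 24 hr. Fixed nuclei were stained with Hoechst 33342, and nuclear diameter was quantified from automated images.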
# [3] = APR_HepG2_CellLoss_24hr: Apredica 24-hour HepG2 Assay for Cell Loss (AID 2282908); details: high-content imaging;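 on AC50: fit in both directions so a hit may be cell loss or gain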
# Outline: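 Cell number is quantified by fluorescence imaging of Hoechst 33342-stained nuclei following dosing at 0.39–200 uM in 0.5% DMSO. Curves are fitted in both directions from the DMSO baseline.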
# [4] = APR_HepG2_MicrotubuleCSK_24hr: Apredica 24-hour HepG2 Assay for Microtubule CSK Stabilty (AID 2282909); details: HepG2 microtubule cytoskeleton imaging, actives raise or lower the signal
# Outline: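 Steps: dose HepG2 for 24 h (0.39–200 uM, 0.5% DMSO); fix 30 min in 3.7% formaldehyde at room temperature; permeabilize; stain alpha-tubulin 60 min; image microtubule cytoskeleton at 20x. Signal change fitted in both directions relative to DMSO.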
# [5] = APR_HepG2_MitoticArrest_24hr: Apredica 24-hour HepG2 Assay for Mitotic Arrest (AID 2282910); details: high-content imaging, actives raise or lower the signal
# Outline: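 HepG2 cells, 24 h exposure at 0.39-200 uM (10 concentrations, duplicate, 0.5% DMSO). Fixed, stained for phospho-histone H3 with Hoechst; imaged by high-content microscopy, bidirectional fit versus DMSO.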
# [6] = APR_HepG2_MitoMembPot_24hr: Apredica 24-hour HepG2 Assay for Mitochondrial Membrane Potential (AID 2282911); details: imaging, actives raise or lower the signal
# Outline: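 HepG2, 24 hr dosing, 10 concentrations 0.39–200 uM, 0.5% DMSO final. Live-cell MitoTracker Red CMXRos 250 nM 30 min, then 3.7% formaldehyde fix. HCS fluorescence imaging, 20x; bidirectional fit vs DMSO baseline.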
# [7] = APR_HepG2_MitoMass_24hr: Apredica 24-hour HepG2 Assay for Mitochondrial Mass (AID 2282912); details: high-content imaging, actives raise or lower the signal
# Outline: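 The liver line HepG2 was dosed in duplicate across a 0.39–200 uM series, with final DMSO held at 0.5% v/v, and harvested at 24 hr. High-content imaging measured mitochondrial dye staining.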
# [8] = APR_HepG2_p53Act_24hr: Apredica 24-hour HepG2 Assay for p53 Activation (AID 2282913); details: high-content imaging, actives raise or lower the signal;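 further: p53 protein immunofluorescence averaged per cell in HepG2 with Hoechst nuclei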
# Outline: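 Read-out: Cy5 immunofluorescence for p53 in fixed, permeabilized HepG2, imaged by HCS with Hoechst-defined nuclei. Dosing was 24 hr at 0.39–200 uM in 0.5% DMSO. Curves were fitted bidirectionally relative to DMSO.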
# [9] = APR_HepG2_CellCycleArrest_72hr: Apredica 72-hour HepG2 Assay for Cell Cycle Arrest (AID 2282914); details: high-content imaging, actives raise or lower the signal
# Outline: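 HepG2, 72 hr exposure, 10-point 0.39–200 uM, duplicate, 0.5% DMSO final. Fix 3.7% formaldehyde 30 min RT, Triton X-100 0.5%, Hoechst 33342 2 ug/mL. ArrayScan 20x, six fields/well; DNA content per nucleus; bidirectional fit vs DMSO.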
# [10] = APR_HepG2_CellLoss_72hr: Apredica 72-hour HepG2 Assay for Cell Loss (AID 2282915); details: high-content imaging
# Outline: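 HepG2 cells exposed 72 h to compound at 0.39–200 uM (10 concentrations, duplicate) in 0.5% DMSO. Fixed with 3.7% formaldehyde and Hoechst 33342-stained. Imaged at 20x; nuclear count gives cell number, fitted bidirectionally versus DMSO.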
SMILES,outcome [1],outcome [2],outcome [3],outcome [4],outcome [5],outcome [6],outcome [7],outcome [8],outcome [9],outcome [10],AC50 [9],AC50 [3],AC50 [4],AC50 [5],AC50 [8],AC50 [10],AC50 [7],AC50 [1],AC50 [6]
CCOCCO,inactive,inactive,inactive,inactive,inactive,inactive,inactive,inactive,inactive,inactive,–,–,–,–,–,–,–,–,–
Cn1c(=O)cc(Oc2ccc(F)cc2F)c2cnc(NCC(C)(C)O)nc21,inactive,inactive,inactive,inactive,inactive,inactive,inactive,inactive,–,inactive,112 µM (active),–,–,–,–,–,–,–,–
C[C@](N)(Cc1ccc(O)c(O)c1)C(=O)O,inactive,inactive,inactive,inactive,inactive,inactive,inactive,inactive,inactive,inactive,–,–,–,–,–,–,–,–,–
CCc1cc(SCc2sc(-c3ccc(C(F)(F)F)cc3)nc2CN2CCN(c3ccc(OC)cc3)CC2)ccc1OCC(=O)O,inactive,inactive,–,–,–,inactive,inactive,–,inactive,–,–,49.7 µM (active),48.5 µM (active),55.9 µM (active),84 µM (active),39.5 µM (active),–,–,–
C=CCCCCCCCCC(=O)O,inactive,inactive,inactive,inactive,inactive,inactive,inactive,inactive,inactive,inactive,–,–,–,–,–,–,–,–,–
CCCC(=O)OCC,inactive,inactive,inactive,inactive,inactive,inactive,inactive,inactive,inactive,inactive,–,–,–,–,–,–,–,–,–
CC[C@H]1CC[C@H](NCc2cc3c(cc2OC)[C@H]2C[C@H]2C(=O)N3C)[C@H](c2ccccc2)N1,inactive,inactive,inactive,inactive,inactive,inactive,inactive,inactive,inactive,–,–,–,–,–,–,72.5 µM (active),–,–,–
CNS(=O)(=O)c1cc(C(=O)N2CCC(CCN3C4CCC3CC(n3c(C)nc5ccccc53)C4)(c3cccc(F)c3)CC2)c(Cl)cc1F (stereo not given),inactive,inactive,–,–,–,inactive,–,–,–,–,78.9 µM (active),62.9 µM (active),52 µM (active),40.9 µM (active),72.7 µM (active),24 µM (active),62.7 µM (active),–,–
CCOCCOCCOCCO,inactive,inactive,inactive,inactive,inactive,inactive,inactive,inactive,inactive,inactive,–,–,–,–,–,–,–,–,–
CCOc1cccc(-n2cc(C(=O)N3CCN(c4cc(C(=O)O)c5ccccc5c4)CC3)nc2-c2ccc(C)cc2)c1,–,inactive,–,–,–,inactive,–,–,–,–,96 µM (active),88.3 µM (active),101 µM (active),97.5 µM (active),99.3 µM (active),81.9 µM (active),104 µM (active),97.5 µM (active),–
Nc1ccc(Nc2ccccc2)cc1,inactive,inactive,inactive,inactive,inactive,–,inactive,inactive,–,–,13.8 µM (active),–,–,–,–,40.1 µM (active),–,–,54 µM (active)
CCOC(=O)COc1ccc2c(c1)CC(NCC(O)c1cccc(Cl)c1)CC2 (stereo not given),inactive,inactive,–,inactive,–,inactive,–,–,inactive,–,–,84.4 µM (active),–,28.7 µM (active),30.6 µM (active),71.4 µM (active),41.5 µM (active),–,–
COC(=O)c1c(Cl)c(Cl)c(C(=O)OC)c(Cl)c1Cl,inactive,inactive,inactive,inactive,inactive,inactive,inactive,inactive,inactive,inactive,–,–,–,–,–,–,–,–,–
CC(=O)OCCC(C)C,inactive,inactive,inactive,inactive,inactive,inactive,inactive,inactive,inactive,inactive,–,–,–,–,–,–,–,–,–
CC(C)(O)c1coc(S(=O)(=O)NC(=O)Nc2c3c(cc4c2CCC4)CCC3)c1,inactive,inactive,inactive,inactive,inactive,inactive,inactive,inactive,inactive,inactive,–,–,–,–,–,–,–,–,–
O=c1n(CC2CO2)c(=O)n(CC2CO2)c(=O)n1CC1CO1 (stereo not given),–,inactive,–,–,–,inactive,–,–,–,–,0.224 µM (active),1.8 µM (active),24.4 µM (active),27.8 µM (active),11.3 µM (active),10.7 µM (active),50 µM (active),0.225 µM (active),–
Nc1cccc(N)c1,inactive,inactive,inactive,inactive,inactive,inactive,inactive,inactive,inactive,inactive,–,–,–,–,–,–,–,–,–
Cc1ccc(N)cc1O,inactive,inactive,inactive,inactive,inactive,–,inactive,inactive,inactive,–,–,–,–,–,–,10.5 µM (active),–,–,0.917 µM (active)
COc1ccc(-n2nc(C(F)F)cc2-c2ccc(S(C)=O)cc2)cc1 (stereo not given),–,inactive,inactive,inactive,inactive,–,inactive,inactive,inactive,–,–,–,–,–,–,72.8 µM (active),–,49.5 µM (active),5.03 µM (active)
CC(C)CC(C)(O)C#CC(C)(O)CC(C)C (stereo not given),inactive,inactive,inactive,inactive,inactive,inactive,inactive,inactive,inactive,inactive,–,–,–,–,–,–,–,–,–
CC(C)c1cccc(C(C)C)c1N1C(=O)c2ccc(O)cc2C1=O,–,inactive,–,inactive,–,–,–,–,–,–,7.16 µM (active),87.5 µM (active),–,4.05 µM (active),46.7 µM (active),57.7 µM (active),164 µM (active),6.15 µM (active),32.7 µM (active)
